Measurements reported in the supplement of paper PMC8728848.
The full list was thinned out, with the strongest signals kept by preference.

Tests used:
Assay in all cases: glycan array binding signal (z-score within array); higher = stronger binding
Details in all cases: glycan notation: IUPAC condensed, linker removed
[1] = target: GlcNAc(b1-2)Man(a1-3)[GlcNAc(b1-2)Man(a1-6)]Man(b1-4)GlcNAc(b1-4)[Fuc(a1-6)]GlcNAc
In short: (§1)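 The Consortium for Functional Glycomics database supplied 3228 glycan arrays, of which those lacking an available protein sequence were dropped. The binding signal, a within-array Z-score, was averaged across arrays of the same protein sequence and across linkers. Negative scores can be read as non-binding.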

[2] = target: GlcNAc(b1-3)Gal(b1-4)GlcNAc(b1-3)Gal(b1-4)GlcNAc(b1-3)Gal(b1-4)GlcNAc(b1-3)Gal(b1-4)GlcNAc(b1-2)Man(a1-3)[GlcNAc(b1-3)Gal(b1-4)GlcNAc(b1-3)Gal(b1-4)GlcNAc(b1-3)Gal(b1-4)GlcNAc(b1-3)Gal(b1-4)GlcNAc(b1-2)Man(a1-6)]Man(b1-4)GlcNAc(b1-4)GlcNAc
In short: as §1

[3] = target: GlcNAc(b1-3)Gal(b1-4)GlcNAc(b1-3)Gal(b1-4)GlcNAc(b1-3)Gal(b1-4)GlcNAc(b1-3)Gal(b1-4)GlcNAc(b1-2)Man(a1-3)[GlcNAc(b1-3)Gal(b1-4)GlcNAc(b1-3)Gal(b1-4)GlcNAc(b1-3)Gal(b1-4)GlcNAc(b1-3)Gal(b1-4)GlcNAc(b1-2)Man(a1-6)]Man(b1-4)GlcNAc(b1-4)[Fuc(a1-6)]GlcNAc
In short: as §1

[4] = target: GlcNAc(b1-3)Gal(b1-4)GlcNAc(b1-3)GalNAc
In short: as §1

[5] = target: GlcNAc(b1-3)[GlcNAc(b1-6)]GalNAc
In short: as §1

GlcNAc(b1-6)GalNAc = target: GlcNAc(b1-6)GalNAc
In short: as §1

Kdn(a2-3)Gal(b1-4)Glc = target: Kdn(a2-3)Gal(b1-4)Glc
In short: as §1

[6] = target: Man(a1-2)Man(a1-3)[Man(a1-6)]Man(a1-6)[Man(a1-2)Man(a1-3)]Man(b1-4)GlcNAc(b1-4)GlcNAc
In short: as §1

[7] = target: Man(a1-3)[Man(a1-6)]Man(b1-4)GlcNAc(b1-4)GlcNAc
In short: as §1

[8] = target: Neu5Ac(a2-3)Gal(b1-4)[Fuc(a1-3)]GlcNAc(b1-3)Gal(b1-4)GlcNAc
In short: as §1

[9] = target: Neu5Ac(a2-3)Gal6S(b1-4)[Fuc(a1-3)]GlcNAc
In short: as §1

[10] = target: Neu5Ac(a2-6)Gal(b1-3)GlcNAc(b1-3)[Gal(b1-4)GlcNAc(b1-6)]Gal(b1-4)Glc
In short: as §1

[11] = target: Neu5Ac(a2-8)Neu5Ac(a2-3)Gal(b1-3)GalNAc(b1-4)[Neu5Ac(a2-8)Neu5Ac(a2-3)]Gal(b1-4)Glc
In short: as §1

[12] = target: Neu5Ac(a2-8)Neu5Ac(a2-3)Gal(b1-4)GlcNAc
In short: as §1

[13] = target: Neu5Gc(a2-3)Gal(b1-4)GlcNAc(b1-3)Gal(b1-4)GlcNAc(b1-2)Man(a1-3)[Neu5Gc(a2-3)Gal(b1-4)GlcNAc(b1-3)Gal(b1-4)GlcNAc(b1-2)Man(a1-6)]Man(b1-4)GlcNAc(b1-4)GlcNAc
In short: as §1

[14] = target: Neu5Gc(a2-6)Gal(b1-4)GlcNAc
In short: as §1

[15] = target: Neu5Gc(a2-8)Neu5Gc(a2-3)Gal(b1-4)GlcNAc
In short: as §1

B1: Gal 3C (Homo sapiens), P17931 (protein)
chain: YGAPAGPLIVPYNLPLPGGVVPRMLITILGTVKPNANRIALDFQRGNDVAFHFNPRFNENNRRVIVCNTKLDNNWGREERQSVFPFESGKPFKIQVLVEPDHFKVAVNDAHLLQYNHRVKKLNEISKLGISGDIDLTSASYTMI
[1]
  glycan array binding signal (z-score): -0.196
[2]
  glycan array binding signal (z-score): 4.63
[3]
  glycan array binding signal (z-score): 4.02
[4]
  glycan array binding signal (z-score): -0.286
[5]
  glycan array binding signal (z-score): -0.331
GlcNAc(b1-6)GalNAc
  glycan array binding signal (z-score): -0.322
Kdn(a2-3)Gal(b1-4)Glc
  glycan array binding signal (z-score): -0.237
[6]
  glycan array binding signal (z-score): -0.298
[7]
  glycan array binding signal (z-score): -0.065
[8]
  glycan array binding signal (z-score): -0.191
[9]
  glycan array binding signal (z-score): -0.327
[10]
  glycan array binding signal (z-score): -0.3
[11]
  glycan array binding signal (z-score): -0.226
[12]
  glycan array binding signal (z-score): -0.266
[13]
  glycan array binding signal (z-score): -0.152
[14]
  glycan array binding signal (z-score): -0.31
[15]
  glycan array binding signal (z-score): -0.336
